Only a selection was taken, and the strongest signals are over-represented in it overall.

Assay in all cases: glycan array binding signal (z-score within array); higher = stronger binding
Common to all, as to details: glycan notation: IUPAC condensed, linker removed

For assay [1], the target named is Fuc(a1-2)Gal(b1-3)GlcNAc. An outline of the steps: (§1)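 Glycan array data were curated from 3228 arrays in the Consortium for Functional Glycomics database and kept only where the protein sequence was available. Glycan names were converted to IUPAC-condensed notation, and columns mapping to the same glycan were averaged. The binding signal is a within-array Z-score, averaged across arrays of the same protein sequence at different concentrations or buffers and across linkers. Negative Z-scores can be read as non-binding.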

Assay [2] has as its target Fuc(a1-2)Gal(b1-3)[Fuc(a1-4)]GlcNAc. An outline of the steps: as §1
Assay [3] addresses Fuc(a1-2)Gal(b1-4)GlcNAc. An outline of the steps: as §1
Assay [4] concerns the target Fuc(a1-2)[Gal(a1-4)]Gal(b1-4)GlcNAc. An outline of the steps:
as §1

Assay [5] addresses Fuc(a1-2)[GalNAc(a1-4)]Gal(b1-4)GlcNAc. An outline of the steps: as §1
Assay [6] deals with Gal(a1-3)Gal(b1-4)GlcNAc. An outline of the steps:
as §1

The target in assay [7] is Gal(a1-4)GlcNAc. An outline of the steps:
as §1

Assay [8] has as its target Gal4S(b1-4)GlcNAc. An outline of the steps:
as §1

The target of assay [9] is GalNAc(a1-3)Gal. An outline of the steps:
as §1

Assay [10] concerns the target Glc(a1-4)Glc. An outline of the steps:
as §1

The target in assay [11] is GlcNAc(a1-6)Gal(b1-4)GlcNAc. An outline of the steps:
as §1

Assay [12] deals with Kdn(a2-3)Gal(b1-4)GlcNAc. An outline of the steps:
as §1

For assay [13], the target named is Man(a1-2)Man(a1-3)Man. An outline of the steps:
as §1

For assay [14], the target named is Man(a1-3)[Man(a1-6)]Man. An outline of the steps:
as §1

Assay [15] addresses Man(a1-3)[Man(a1-6)]Man(b1-4)GlcNAc(b1-4)GlcNAc. An outline of the steps:
as §1

In assay [16] the target is Neu5Ac(a2-3)Gal(b1-4)GlcNAc(b1-3)Gal(b1-4)GlcNAc. An outline of the steps: as §1
The target in assay [17] is Neu5Ac(a2-8)Neu5Ac(a2-3)[GalNAc(b1-4)]Gal(b1-4)Glc. An outline of the steps:
as §1

The target of assay [18] is Neu5Ac(a2-8)Neu5Ac(a2-8)Neu5Ac. An outline of the steps: as §1
Assay [19] concerns the target Neu5Ac9Ac(a2-6)Gal(b1-4)GlcNAc. An outline of the steps:
as §1

Assay [20] addresses Fuc(a1-2)[GalNAc(a1-3)]Gal(b1-4)Glc. An outline of the steps:
as §1

In assay [21] the target is Fuc(a1-2)[GalNAc(a1-3)]Gal(b1-4)GlcNAc. An outline of the steps: as §1
The target of assay [22] is Fuc(a1-2)[GalNAc(b1-3)]Gal. An outline of the steps: as §1
Assay [23] has as its target Gal(a1-2)Gal. An outline of the steps:
as §1

Assay [24] addresses Gal(a1-3)Gal(b1-4)Glc. An outline of the steps:
as §1

Assay [25] concerns the target Gal(a1-3)Gal(b1-4)[Fuc(a1-3)]GlcNAc. An outline of the steps:
as §1

The target of assay [26] is Gal(a1-3)[Gal(a1-4)]Gal(b1-4)GlcNAc. An outline of the steps: as §1
Assay [27] addresses Gal(a1-6)Glc. An outline of the steps:
as §1

The target of assay [28] is Gal(b1-3)Gal. An outline of the steps: as §1
Assay [29] has as its target Gal(b1-4)GlcNAc(b1-6)Gal(b1-4)GlcNAc(b1-6)GalNAc. An outline of the steps: as §1
For assay [30], the target named is GlcA(b1-3)Gal. An outline of the steps: as §1
Assay [31] concerns the target GlcNAc(a1-3)Gal(b1-4)GlcNAc. An outline of the steps:
as §1

The target of assay [32] is Man(a1-2)Man(a1-2)Man(a1-6)[Man(a1-3)]Man. An outline of the steps: as §1
The target in assay [33] is Man(a1-2)Man(a1-3)[Man(a1-2)Man(a1-6)]Man(a1-6)[Man(a1-2)Man(a1-2)Man(a1-3)]Man(b1-4)GlcNAc(b1-4)GlcNAc. An outline of the steps: as §1
For assay [34], the target named is Man(a1-2)Man(a1-6)[Man(a1-3)]Man(a1-6)[Man(a1-2)Man(a1-2)Man(a1-3)]Man(b1-4)GlcNAc(b1-4)GlcNAc. An outline of the steps: as §1
Assay [35] deals with Neu5Ac(a2-3)Gal(b1-3)[Neu5Ac(a2-6)]GalNAc. An outline of the steps: as §1
Assay [36] deals with Neu5Gc(a2-3)Gal(b1-4)Glc. An outline of the steps: as §1

B1: CV-IIL (Chromobacterium violaceum) (protein)
chain: AQQGVFTLPARINFGVTVLVNSAATQHVEIFVDNEPRAAFSGVGTGDNNLGTKVINSGSGNVRVQITANGRQSDLVSSQLVLANKLNLAVVGSEDGTDMDYNDSIVILNWPLG
As to B1, the “glycan array binding signal (z-score)” value in assay [1] is 2.67; in [2], 2.2; in assay [3], 2.98; in assay [4], 1.68; in assay [5] it was 1.2; in assay [6] it was -0.501. Moreover, the “glycan array binding signal (z-score)” value was -0.501 in assay [7]; -0.501 in [8]; -0.502 in assay [9]; -0.49 in assay [10]; -0.501 in assay [11]; -0.502 in assay [12]. Also, the “glycan array binding signal (z-score)” value in [13] was 1.55; in [14], 2.82; in assay [15] it was 2.82; in assay [16], -0.498; in assay [17], -0.501; in [18], -0.501. The “glycan array binding signal (z-score)” value in [19] is -0.502.

B2: PA-IL (Pseudomonas aeruginosa) (protein)
chain: AWKGEVLANNEAGQVTSIIYNPGDVITIVAAGWASYGPTQKWGPQGDREHPDQGLICHDAFCGALVMKIGNSGTIPVNTGLFRWVAPNNVQGAITLIYNDVPGTYGNNSGSFSVNIGKDQS
B2: the “glycan array binding signal (z-score)” value in [1] is -0.365; in assay [4], 3.69; in assay [20], 0.183; in assay [21], 0.174; in assay [22], -0.363; in [23], 4.77. Also, the “glycan array binding signal (z-score)” value was 3.73 in assay [24]; 4.11 in [25]; 3.92 in [26]; 3.15 in [7]; 1.53 in [27]; -0.271 in assay [28]. The “glycan array binding signal (z-score)” value in [29] was 0.234; in [10] it was -0.365; in [30] it was -0.365; in assay [31] it was -0.365; in assay [32], -0.365; in [13] it was -0.365. For the same molecule, the “glycan array binding signal (z-score)” value in assay [33] is -0.357; in assay [34], -0.364; in assay [35], -0.365; in [36] it was -0.364.

For the origin of these results see the supplement of paper PMC8728848.
